Experiment [1] can be described thus: NCI Yeast Anticancer Drug Screen. Data for the rad50 strain (AID 155).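 Also: 0% = growth of vehicle-only cultures of the same strain.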 To be noted: S. cerevisiae rad50 strain growth inhibition, active compounds read high. The procedure, abridged: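 Genetically altered yeast (DNA repair pathway); compound treatment; growth inhibition vs vehicle ctrl.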
The nature of experiment [2]: NCI Yeast Anticancer Drug Screen. Data for the mec2-1 strain (AID 157). As to conditions: S. cerevisiae mec2-1 strain, active compounds read high. The procedure, abridged: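 Mutant yeast (mec2-1) grown with compound; growth inhibition relative to vehicle control reported.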
Experiment [3] is described as follows: NCI Yeast Anticancer Drug Screen. Data for the sgs1 mgt1 strain (AID 161).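 Also: 0% = growth of cultures given vehicle only.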 As to conditions: S. cerevisiae sgs1 mgt1 strain, active compounds read high. The method, boiled down:
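Percent growth inhibition was derived by comparing compound-exposed mutant yeast with vehicle-exposed cultures. The strain carries alterations in DNA damage repair.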

The nature of experiment [4]: NCI Yeast Anticancer Drug Screen. Data for the cln2 rad14 strain (AID 165).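 Also: 0% = growth equal to vehicle treated cultures.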 As to conditions: S. cerevisiae cln2 rad14 strain, active compounds read high. The method, boiled down: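 Readout is yeast growth inhibition versus vehicle-treated controls, using a strain with cln2 and rad14 alterations exposed to compound.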
A short description of experiment [5]: NCI Yeast Anticancer Drug Screen. Data for the bub3 strain (AID 167). To be noted: S. cerevisiae bub3 mutant strain, active compounds read high. The procedure, abridged:
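Yeast carrying a defined mutation is treated with each compound, and growth is compared with that of vehicle-exposed cells to give inhibition.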

Experiment [6] can be described thus: NCI Yeast Anticancer Drug Screen. Data for the mlh1 rad18 strain (AID 175). As to conditions: S. cerevisiae mlh1 rad18 strain growth inhibition, active compounds read high. The procedure, abridged:
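Genetically defined yeast (DNA repair-deficient) exposed to compounds; growth inhibition determined relative to vehicle.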

The mark [7] stands for this setting: at 5.0 µM (retest, dose inferred, filed as 0.5).
The mark [8] stands for this setting: at 50.0 µM (retest, dose inferred, filed as 5.0).

This is part of a sample that, as a whole, favours compounds with a hit. Of some 79,000 tested, about 15% had one in any assay. Values without a mark were called inactive. Active and inactive are the calls of the source. Rule as the data show it: active = growth inhibition above about 70%; inactive = the rest.

`CCCc1cc2c(cc1CS(=O)(=O)CC)OCO2`: the growth inhibition was -4% in experiment [1] (setting [7]); 9% in experiment [1] (setting [8]); -9.1% in experiment [1] (at 50.0 µM); -4% in experiment [2] (setting [7]); -2% in experiment [2] (setting [8]); 2.3% in experiment [2] (at 50.0 µM). The growth inhibition in experiment [3] (setting [7]) is -7%; in experiment [3] (setting [8]), -5%; in experiment [3] (at 50.0 µM) it was 1.1%; in experiment [4] (setting [7]), -7%; in experiment [4] (setting [8]), 0%; in experiment [4] (at 50.0 µM), 23.3%. For the same compound, the growth inhibition was 23% in experiment [5] (setting [7]); 17% in experiment [5] (setting [8]); 16.7% in experiment [5] (at 50.0 µM); -4% in experiment [6] (setting [7]); -6% in experiment [6] (setting [8]); 3.75% in experiment [6] (at 50.0 µM).
For `O/N=C1/CC2CCCc3ccc4cccc1c4c32` (stereo not given), the growth inhibition is -18% in experiment [1] (setting [7]); -10% in experiment [1] (setting [8]); 60.2% in experiment [1] (at 50.0 µM); -18% in experiment [2] (setting [7]); -3% in experiment [2] (setting [8]); 22.4% in experiment [2] (at 50.0 µM). Besides, the growth inhibition was -18% in experiment [3] (setting [7]); 15% in experiment [3] (setting [8]); 22.9% in experiment [3] (at 50.0 µM); -24% in experiment [4] (setting [7]); -20% in experiment [4] (setting [8]); 12.2% in experiment [4] (at 50.0 µM). Besides, the growth inhibition in experiment [5] (setting [7]) was -12%; in experiment [5] (setting [8]), 25%; in experiment [5] (at 50.0 µM), 81.8% (active); in experiment [6] (setting [7]), -26%; in experiment [6] (setting [8]), 3%; in experiment [6] (at 50.0 µM), -4%.
Consider `COc1ccc(CCC2(C)OCCC(C)O2)cc1` (stereo not given), for which the growth inhibition was 12% in experiment [1] (setting [7]); 92% (active) in experiment [1] (setting [8]); -13.5% in experiment [1] (at 50.0 µM); 13% in experiment [2] (setting [7]); 96% (active) in experiment [2] (setting [8]); -6.35% in experiment [2] (at 50.0 µM). Besides, the growth inhibition in experiment [3] (setting [7]) was 16%; in experiment [3] (setting [8]) it was 91% (active); in experiment [3] (at 50.0 µM), -4.35%; in experiment [4] (setting [7]), 10%; in experiment [4] (setting [8]), 95% (active); in experiment [4] (at 50.0 µM) it was 28.6%. Besides, the growth inhibition was -3% in experiment [5] (setting [7]); 76% (active) in experiment [5] (setting [8]); -16.1% in experiment [5] (at 50.0 µM); 19% in experiment [6] (setting [7]); 94% (active) in experiment [6] (setting [8]); -26.8% in experiment [6] (at 50.0 µM).
In the case of `CNC(=O)N(C)/N=C/c1ccc([N+](=O)[O-])o1`, the growth inhibition in experiment [1] (setting [7]) was 15%; in experiment [1] (setting [8]), 67%; in experiment [1] (at 50.0 µM), 84.5% (active); in experiment [2] (setting [7]), 4%; in experiment [2] (setting [8]), 40%; in experiment [2] (at 50.0 µM) it was 50.5%. For the same compound, the growth inhibition was 14% in experiment [3] (setting [7]); 78% (active) in experiment [3] (setting [8]); 93.5% (active) in experiment [3] (at 50.0 µM); 0% in experiment [4] (setting [7]); 36% in experiment [4] (setting [8]); 54.6% in experiment [4] (at 50.0 µM). Also, the growth inhibition in experiment [5] (setting [7]) is 17%; in experiment [5] (setting [8]) it was 55%; in experiment [5] (at 50.0 µM), 45.5%; in experiment [6] (setting [7]), 24%; in experiment [6] (setting [8]), 76% (active); in experiment [6] (at 50.0 µM), 91.8% (active).
Take `C/C(=N/O)c1cccc(C(F)(F)F)c1`: the growth inhibition in experiment [1] (setting [7]) is -150%; in experiment [1] (setting [8]), -146%; in experiment [1] (at 50.0 µM), 7.15%; in experiment [2] (setting [7]), -50%; in experiment [2] (setting [8]) it was -58%; in experiment [2] (at 50.0 µM) it was 14.3%. Further, the growth inhibition in experiment [3] (setting [7]) was -64%; in experiment [3] (setting [8]), -63%; in experiment [3] (at 50.0 µM), -6.55%; in experiment [4] (setting [7]), -63%; in experiment [4] (setting [8]) it was -84%; in experiment [4] (at 50.0 µM) it was 35.6%. Moreover, the growth inhibition in experiment [5] (setting [7]) was -66%; in experiment [5] (setting [8]), -92%; in experiment [5] (at 50.0 µM) it was 34.6%; in experiment [6] (setting [7]), -128%; in experiment [6] (setting [8]), -127%; in experiment [6] (at 50.0 µM) it was 19.2%.
In the case of `Nc1nc(-c2cc3cc(Cl)ccc3o2)cs1`, the growth inhibition in experiment [1] (setting [7]) is 47%; in experiment [1] (setting [8]), 75% (active); in experiment [1] (at 50.0 µM), 1.1%; in experiment [2] (setting [7]), 34%; in experiment [2] (setting [8]), 61%; in experiment [2] (at 50.0 µM), -6.7%. Besides, the growth inhibition was 39% in experiment [3] (setting [7]); 75% (active) in experiment [3] (setting [8]); 24.4% in experiment [3] (at 50.0 µM); 35% in experiment [4] (setting [7]); 50% in experiment [4] (setting [8]); 15.8% in experiment [4] (at 50.0 µM). The growth inhibition in experiment [5] (setting [7]) is 46%; in experiment [5] (setting [8]), 71% (active); in experiment [5] (at 50.0 µM) it was 43.7%; in experiment [6] (setting [7]), 51%; in experiment [6] (setting [8]) it was 79% (active); in experiment [6] (at 50.0 µM), -4.25%.
Take `Clc1ccc2c(Cl)c3c(nc2c1)CCCC3`: the growth inhibition in experiment [1] (setting [7]) was -1%; in experiment [1] (setting [8]), 98% (active); in experiment [1] (at 50.0 µM) it was 99% (active); in experiment [2] (setting [7]) it was 2%; in experiment [2] (setting [8]) it was 99% (active); in experiment [2] (at 50.0 µM), 99.5% (active). Moreover, the growth inhibition in experiment [3] (setting [7]) was 2%; in experiment [3] (setting [8]), 99% (active); in experiment [3] (at 50.0 µM), 48.1%; in experiment [4] (setting [7]), 0%; in experiment [4] (setting [8]) it was 99% (active); in experiment [4] (at 50.0 µM), 99.3% (active). In addition, the growth inhibition is 3% in experiment [5] (setting [7]); 98% (active) in experiment [5] (setting [8]); 99.5% (active) in experiment [5] (at 50.0 µM); -5% in experiment [6] (setting [7]); 94% (active) in experiment [6] (setting [8]); 99.2% (active) in experiment [6] (at 50.0 µM).
As for `COc1cc(C(c2cc3c(cc2OC(C)=O)OCO3)C(C(C)=O)C(C)=O)cc(OC)c1OC(C)=O` (stereo not given), the growth inhibition in experiment [1] (setting [7]) was 7%; in experiment [1] (setting [8]), 18%; in experiment [1] (at 50.0 µM), 3.7%; in experiment [2] (setting [7]), -4%; in experiment [2] (setting [8]), 18%; in experiment [2] (at 50.0 µM) it was 5%. Further, the growth inhibition was -5% in experiment [3] (setting [7]); 0% in experiment [3] (setting [8]); -18.9% in experiment [3] (at 50.0 µM); -1% in experiment [4] (setting [7]); 1% in experiment [4] (setting [8]); -16.4% in experiment [4] (at 50.0 µM). Moreover, the growth inhibition is 8% in experiment [5] (setting [7]); 13% in experiment [5] (setting [8]); 8.75% in experiment [5] (at 50.0 µM); 3% in experiment [6] (setting [7]); 11% in experiment [6] (setting [8]); -4.2% in experiment [6] (at 50.0 µM).
Take `CCCCCCCCC[n+]1cccc(C(=O)c2ccccc2)c1`: the growth inhibition in experiment [1] (setting [7]) is -1%; in experiment [1] (setting [8]) it was 53%; in experiment [1] (at 50.0 µM), 51.6%; in experiment [2] (setting [7]), 4%; in experiment [2] (setting [8]), 56%; in experiment [2] (at 50.0 µM) it was 24.8%. The growth inhibition in experiment [3] (setting [7]) is -165%; in experiment [3] (setting [8]), 77% (active); in experiment [3] (at 50.0 µM), 72.7% (active); in experiment [4] (setting [7]) it was -4%; in experiment [4] (setting [8]), 42%; in experiment [4] (at 50.0 µM), 3.95%. In addition, the growth inhibition was 0% in experiment [5] (setting [7]); 70% (active) in experiment [5] (setting [8]); 82.5% (active) in experiment [5] (at 50.0 µM); 36% in experiment [6] (setting [7]); 78% (active) in experiment [6] (setting [8]); 72.7% (active) in experiment [6] (at 50.0 µM).
For `O=C(CCCCN1CCN2c3ccccc3CCC2C1)c1ccccc1` (stereo not given), the growth inhibition in experiment [1] (setting [7]) was -3%; in experiment [1] (setting [8]), 51%; in experiment [1] (at 50.0 µM), 90.4% (active); in experiment [2] (setting [7]) it was 2%; in experiment [2] (setting [8]) it was 53%; in experiment [2] (at 50.0 µM) it was 70.9% (active). Moreover, the growth inhibition is 15% in experiment [3] (setting [7]); 80% (active) in experiment [3] (setting [8]); 94.4% (active) in experiment [3] (at 50.0 µM); -2% in experiment [4] (setting [7]); 39% in experiment [4] (setting [8]); 58.8% in experiment [4] (at 50.0 µM). For the same compound, the growth inhibition in experiment [5] (setting [7]) is 1%; in experiment [5] (setting [8]), 37%; in experiment [5] (at 50.0 µM), 53.8%; in experiment [6] (setting [7]), 38%; in experiment [6] (setting [8]) it was 83% (active); in experiment [6] (at 50.0 µM) it was 68.9%.

These data come from PubChem BioAssay (NCI).
